Common to all, as to experiment: DAPPL (digital affinity profiling via proximity ligation, sequencing); 10 mM Tris-HCl pH 7.5, 50 mM NaCl, 1 mM DTT, 4% glycerol, room temperature, 30 min; GST-TFs on glutathione beads, 16-mer random dsDNA library, 0.1% formaldehyde crosslink after washing; high values mean tight binding
Common to all, as to conditions: protein: recombinant; tags: N-terminal GST; dsDNA, one strand shown

The target of one test is T1, FLI1 (Homo sapiens, UniProt Q01543 1-452).
T1 sequence: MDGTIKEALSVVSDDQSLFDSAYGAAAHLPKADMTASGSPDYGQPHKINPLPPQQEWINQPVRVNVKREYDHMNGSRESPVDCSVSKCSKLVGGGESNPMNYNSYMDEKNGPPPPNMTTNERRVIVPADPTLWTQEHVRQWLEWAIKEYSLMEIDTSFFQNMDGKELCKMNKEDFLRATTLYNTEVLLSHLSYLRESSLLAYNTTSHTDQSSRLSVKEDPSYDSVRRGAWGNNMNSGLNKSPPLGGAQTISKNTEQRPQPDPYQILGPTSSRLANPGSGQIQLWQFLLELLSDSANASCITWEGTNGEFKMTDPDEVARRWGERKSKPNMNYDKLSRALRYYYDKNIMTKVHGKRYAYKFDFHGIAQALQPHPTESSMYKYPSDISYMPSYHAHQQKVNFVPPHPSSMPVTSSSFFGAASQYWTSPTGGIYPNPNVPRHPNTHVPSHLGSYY
Summed up: (§1)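 Each value of binding signal is a hexamer's read frequency for a factor divided by the same hexamer's frequency in the tag-only sample. Barcoded, bead-captured GST fusions of human transcription factors made in yeast were pooled with that sample and incubated with 200 nmole of a random double-stranded 16-mer DNA library in Tris/NaCl/DTT/glycerol buffer at room temperature for 30 min. Washing, 0.1% formaldehyde crosslinking, proximity ligation, PCR and Illumina NextSeq500 sequencing followed.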

A further test concerns the target T2, ELK1 (Homo sapiens, UniProt P19419 1-428).
T2 sequence: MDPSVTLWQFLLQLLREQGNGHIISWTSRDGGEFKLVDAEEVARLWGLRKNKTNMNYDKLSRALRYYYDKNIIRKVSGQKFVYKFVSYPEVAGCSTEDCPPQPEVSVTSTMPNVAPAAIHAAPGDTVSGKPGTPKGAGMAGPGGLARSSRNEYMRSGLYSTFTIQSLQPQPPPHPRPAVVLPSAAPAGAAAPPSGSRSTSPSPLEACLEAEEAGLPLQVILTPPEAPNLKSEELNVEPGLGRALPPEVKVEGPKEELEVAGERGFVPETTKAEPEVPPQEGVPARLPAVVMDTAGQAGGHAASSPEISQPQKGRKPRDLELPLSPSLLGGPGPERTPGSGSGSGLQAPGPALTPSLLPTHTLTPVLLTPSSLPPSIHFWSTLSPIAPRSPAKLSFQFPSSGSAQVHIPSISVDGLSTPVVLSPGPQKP
The procedure, abridged: as §1

The target of a further test is T3, GABPA (Homo sapiens, UniProt Q06546 1-454).
T3 sequence: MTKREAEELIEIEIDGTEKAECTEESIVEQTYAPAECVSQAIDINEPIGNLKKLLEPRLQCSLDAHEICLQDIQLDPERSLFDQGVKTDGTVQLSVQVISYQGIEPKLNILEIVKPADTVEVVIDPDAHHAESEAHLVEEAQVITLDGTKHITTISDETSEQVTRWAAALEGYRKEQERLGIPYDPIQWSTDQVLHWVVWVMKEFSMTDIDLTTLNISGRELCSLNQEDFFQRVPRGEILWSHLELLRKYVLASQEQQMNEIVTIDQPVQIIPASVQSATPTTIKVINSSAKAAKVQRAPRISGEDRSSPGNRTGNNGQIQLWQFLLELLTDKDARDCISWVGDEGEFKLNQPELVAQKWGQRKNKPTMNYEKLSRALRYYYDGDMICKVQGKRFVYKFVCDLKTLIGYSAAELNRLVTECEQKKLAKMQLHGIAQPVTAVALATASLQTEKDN
Summed up: as §1

The next test addresses T4, ERG (Homo sapiens, UniProt P11308 1-479).
T4 sequence: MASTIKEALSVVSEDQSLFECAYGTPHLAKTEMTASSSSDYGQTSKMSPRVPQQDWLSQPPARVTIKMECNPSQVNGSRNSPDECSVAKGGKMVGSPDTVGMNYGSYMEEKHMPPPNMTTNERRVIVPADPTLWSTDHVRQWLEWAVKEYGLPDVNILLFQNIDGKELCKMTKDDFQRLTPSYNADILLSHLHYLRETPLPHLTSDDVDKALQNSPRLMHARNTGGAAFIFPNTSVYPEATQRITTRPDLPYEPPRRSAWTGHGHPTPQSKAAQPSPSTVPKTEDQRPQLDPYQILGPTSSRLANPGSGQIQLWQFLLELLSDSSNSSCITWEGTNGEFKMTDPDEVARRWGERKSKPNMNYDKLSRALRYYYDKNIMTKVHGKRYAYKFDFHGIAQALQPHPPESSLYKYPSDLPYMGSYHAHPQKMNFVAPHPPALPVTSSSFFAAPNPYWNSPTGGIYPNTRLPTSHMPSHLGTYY
Summed up:
as §1

The target in another test is ELF1 (Homo sapiens, UniProt P32519 1-619). Summed up: as §1
Sequence of ELF1 (P32519 whole entry): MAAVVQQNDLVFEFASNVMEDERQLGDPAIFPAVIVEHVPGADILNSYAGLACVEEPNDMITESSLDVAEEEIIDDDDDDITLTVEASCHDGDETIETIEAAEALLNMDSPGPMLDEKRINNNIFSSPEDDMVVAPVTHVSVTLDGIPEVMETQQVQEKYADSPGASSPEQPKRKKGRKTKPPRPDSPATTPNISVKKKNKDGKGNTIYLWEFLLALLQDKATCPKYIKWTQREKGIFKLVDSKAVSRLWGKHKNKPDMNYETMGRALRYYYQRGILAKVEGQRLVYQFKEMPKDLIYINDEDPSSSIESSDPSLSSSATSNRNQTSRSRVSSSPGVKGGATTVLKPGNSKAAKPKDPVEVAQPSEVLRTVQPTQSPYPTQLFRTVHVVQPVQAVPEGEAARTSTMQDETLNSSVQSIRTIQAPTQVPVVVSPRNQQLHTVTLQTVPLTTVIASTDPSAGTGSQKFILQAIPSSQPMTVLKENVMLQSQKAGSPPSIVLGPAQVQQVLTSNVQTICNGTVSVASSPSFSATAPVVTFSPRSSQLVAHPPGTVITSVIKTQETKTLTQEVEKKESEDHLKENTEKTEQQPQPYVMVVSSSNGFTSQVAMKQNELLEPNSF
The target of a further test is T5, EHF (Homo sapiens, UniProt Q9NZC4 1-300).
T5 sequence: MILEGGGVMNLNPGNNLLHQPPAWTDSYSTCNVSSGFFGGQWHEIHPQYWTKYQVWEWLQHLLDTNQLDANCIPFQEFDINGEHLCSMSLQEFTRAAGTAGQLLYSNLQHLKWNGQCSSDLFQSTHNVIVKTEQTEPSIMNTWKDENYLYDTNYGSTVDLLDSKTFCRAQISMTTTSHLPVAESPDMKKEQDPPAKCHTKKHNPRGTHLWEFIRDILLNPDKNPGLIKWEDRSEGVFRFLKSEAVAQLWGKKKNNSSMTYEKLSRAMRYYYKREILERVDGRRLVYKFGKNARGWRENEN
The procedure, abridged:
as §1

In a further test the target is SPI1 (Homo sapiens, UniProt P17947 1-270). The procedure, abridged: as §1
In a further test the target is SPIB (Homo sapiens, UniProt Q01892 1-262). Summed up:
as §1

Another test concerns the target T6, ELK3 (Homo sapiens, UniProt P41970 1-407).
T6 sequence: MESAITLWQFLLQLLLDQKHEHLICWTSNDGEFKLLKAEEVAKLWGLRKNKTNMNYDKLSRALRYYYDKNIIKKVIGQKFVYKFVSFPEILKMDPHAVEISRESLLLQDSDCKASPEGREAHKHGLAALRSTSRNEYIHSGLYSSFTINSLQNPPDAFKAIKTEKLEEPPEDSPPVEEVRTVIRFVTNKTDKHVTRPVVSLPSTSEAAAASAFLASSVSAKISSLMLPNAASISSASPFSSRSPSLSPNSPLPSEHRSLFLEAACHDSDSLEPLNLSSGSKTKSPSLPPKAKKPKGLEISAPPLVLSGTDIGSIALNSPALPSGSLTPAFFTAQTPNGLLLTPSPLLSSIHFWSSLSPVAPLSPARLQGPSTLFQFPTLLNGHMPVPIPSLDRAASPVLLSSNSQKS
Summed up: as §1

The target of another test is T7, FEV (Homo sapiens, UniProt Q99581 1-238).
T7 sequence: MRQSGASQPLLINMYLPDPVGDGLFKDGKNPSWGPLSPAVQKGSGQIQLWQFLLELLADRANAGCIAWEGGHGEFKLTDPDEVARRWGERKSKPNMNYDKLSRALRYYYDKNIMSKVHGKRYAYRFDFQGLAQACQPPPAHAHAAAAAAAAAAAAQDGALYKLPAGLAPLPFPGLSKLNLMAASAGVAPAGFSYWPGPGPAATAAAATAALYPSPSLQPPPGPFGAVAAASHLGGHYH
Summed up:
as §1

Another test has as its target ETV5 (Homo sapiens, UniProt P41161 1-510). The procedure, abridged: as §1
Another test addresses T8, SPIC (Homo sapiens, UniProt Q8N5J4 1-248).
T8 sequence: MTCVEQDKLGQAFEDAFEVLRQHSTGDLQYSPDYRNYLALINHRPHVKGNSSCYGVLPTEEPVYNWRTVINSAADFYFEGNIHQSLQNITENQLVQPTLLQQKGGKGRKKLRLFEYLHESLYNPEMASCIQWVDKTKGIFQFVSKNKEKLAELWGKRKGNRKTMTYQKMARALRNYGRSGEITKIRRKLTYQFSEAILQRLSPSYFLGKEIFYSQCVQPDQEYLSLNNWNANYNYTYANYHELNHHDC
The procedure, abridged: as §1

In the next test the target is ELF4 (Homo sapiens, UniProt Q99607 1-663). The procedure, abridged: as §1
Sequence of ELF4 (Q99607 whole entry): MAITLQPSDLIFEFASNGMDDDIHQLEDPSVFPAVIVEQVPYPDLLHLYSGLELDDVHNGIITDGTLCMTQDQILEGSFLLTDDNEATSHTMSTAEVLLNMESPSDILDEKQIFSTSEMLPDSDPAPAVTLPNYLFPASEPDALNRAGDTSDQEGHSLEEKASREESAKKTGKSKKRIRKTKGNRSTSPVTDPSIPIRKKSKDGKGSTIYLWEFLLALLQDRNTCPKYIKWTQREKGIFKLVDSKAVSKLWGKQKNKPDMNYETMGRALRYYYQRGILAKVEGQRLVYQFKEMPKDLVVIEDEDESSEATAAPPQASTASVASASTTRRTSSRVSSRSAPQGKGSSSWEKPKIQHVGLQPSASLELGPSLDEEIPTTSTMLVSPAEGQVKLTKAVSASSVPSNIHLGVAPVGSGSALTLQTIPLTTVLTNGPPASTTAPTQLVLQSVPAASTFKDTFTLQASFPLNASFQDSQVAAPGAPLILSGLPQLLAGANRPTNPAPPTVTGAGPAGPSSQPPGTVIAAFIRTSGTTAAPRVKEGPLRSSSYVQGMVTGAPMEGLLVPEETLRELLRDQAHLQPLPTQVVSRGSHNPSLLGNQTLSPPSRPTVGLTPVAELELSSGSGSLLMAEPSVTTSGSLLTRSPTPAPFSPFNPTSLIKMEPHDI
A further test concerns the target T9, ELK4 (Homo sapiens, UniProt P28324-2 1-405).
T9 sequence: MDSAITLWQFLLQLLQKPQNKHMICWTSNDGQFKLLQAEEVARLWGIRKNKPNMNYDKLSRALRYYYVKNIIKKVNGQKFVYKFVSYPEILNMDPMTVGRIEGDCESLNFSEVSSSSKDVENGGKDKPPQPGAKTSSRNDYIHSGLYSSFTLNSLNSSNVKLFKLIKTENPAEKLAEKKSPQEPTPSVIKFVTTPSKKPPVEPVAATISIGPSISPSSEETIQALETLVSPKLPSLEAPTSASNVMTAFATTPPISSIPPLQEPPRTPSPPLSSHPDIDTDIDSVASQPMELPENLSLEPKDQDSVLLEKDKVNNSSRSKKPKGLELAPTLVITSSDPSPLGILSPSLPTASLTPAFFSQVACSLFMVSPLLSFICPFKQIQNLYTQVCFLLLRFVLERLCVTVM
The procedure, abridged:
as §1

For the next test, the target named is T10, ETV2 (Homo sapiens, UniProt O00321 1-342).
T10 sequence: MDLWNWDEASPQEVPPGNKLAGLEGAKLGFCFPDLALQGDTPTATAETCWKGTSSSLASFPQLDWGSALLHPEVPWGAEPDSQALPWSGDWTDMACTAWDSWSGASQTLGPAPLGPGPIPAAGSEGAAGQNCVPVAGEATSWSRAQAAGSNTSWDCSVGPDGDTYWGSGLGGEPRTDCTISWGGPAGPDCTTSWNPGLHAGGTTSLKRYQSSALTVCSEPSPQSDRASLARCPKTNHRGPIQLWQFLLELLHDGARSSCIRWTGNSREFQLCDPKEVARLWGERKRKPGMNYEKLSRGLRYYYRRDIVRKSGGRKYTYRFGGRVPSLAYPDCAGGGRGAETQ
Summed up:
as §1

Another test deals with T11, ELF3 (Homo sapiens, UniProt P78545 1-371).
T11 sequence: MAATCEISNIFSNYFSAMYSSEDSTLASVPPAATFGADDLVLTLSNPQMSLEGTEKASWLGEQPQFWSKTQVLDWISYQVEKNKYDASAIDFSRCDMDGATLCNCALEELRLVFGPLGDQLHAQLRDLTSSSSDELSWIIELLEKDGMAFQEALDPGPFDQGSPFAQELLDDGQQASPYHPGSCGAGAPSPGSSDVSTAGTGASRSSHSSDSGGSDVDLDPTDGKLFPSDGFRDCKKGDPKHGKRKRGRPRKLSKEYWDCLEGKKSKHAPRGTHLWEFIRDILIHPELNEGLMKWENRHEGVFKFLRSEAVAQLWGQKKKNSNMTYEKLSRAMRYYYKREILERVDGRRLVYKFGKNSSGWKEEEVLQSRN
Summed up:
as §1

The target in another test is ETV1 (Homo sapiens, UniProt P50549 1-477). The procedure, abridged:
as §1

Sequence of ETV5 (P41161 whole entry): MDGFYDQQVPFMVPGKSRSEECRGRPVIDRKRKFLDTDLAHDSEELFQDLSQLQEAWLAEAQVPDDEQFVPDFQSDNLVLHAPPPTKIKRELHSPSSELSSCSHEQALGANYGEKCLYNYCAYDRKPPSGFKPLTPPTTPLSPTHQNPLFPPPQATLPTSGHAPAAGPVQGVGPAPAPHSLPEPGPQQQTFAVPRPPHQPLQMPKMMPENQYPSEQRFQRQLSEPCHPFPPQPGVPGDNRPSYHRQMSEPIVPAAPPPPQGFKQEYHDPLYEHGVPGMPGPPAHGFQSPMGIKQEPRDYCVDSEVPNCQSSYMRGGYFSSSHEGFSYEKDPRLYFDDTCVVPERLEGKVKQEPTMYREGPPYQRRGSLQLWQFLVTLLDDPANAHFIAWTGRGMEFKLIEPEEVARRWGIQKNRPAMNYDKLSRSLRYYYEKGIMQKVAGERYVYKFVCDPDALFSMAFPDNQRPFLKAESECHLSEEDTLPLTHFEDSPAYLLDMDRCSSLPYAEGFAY
Sequence of ETV1 (P50549 whole entry): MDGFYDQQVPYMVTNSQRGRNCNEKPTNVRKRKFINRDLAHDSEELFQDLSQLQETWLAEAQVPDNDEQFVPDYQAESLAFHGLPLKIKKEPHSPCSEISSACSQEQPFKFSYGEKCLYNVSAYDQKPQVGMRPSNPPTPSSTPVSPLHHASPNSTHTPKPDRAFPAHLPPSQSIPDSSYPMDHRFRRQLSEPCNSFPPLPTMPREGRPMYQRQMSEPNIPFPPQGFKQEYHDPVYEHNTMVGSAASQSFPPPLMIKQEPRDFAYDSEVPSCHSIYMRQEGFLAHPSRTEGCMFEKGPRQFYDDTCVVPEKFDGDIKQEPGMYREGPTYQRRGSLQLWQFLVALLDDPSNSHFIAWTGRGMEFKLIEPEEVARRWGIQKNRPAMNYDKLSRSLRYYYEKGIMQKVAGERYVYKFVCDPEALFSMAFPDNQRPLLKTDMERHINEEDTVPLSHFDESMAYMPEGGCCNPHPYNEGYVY
Sequence of SPIB (Q01892 whole entry): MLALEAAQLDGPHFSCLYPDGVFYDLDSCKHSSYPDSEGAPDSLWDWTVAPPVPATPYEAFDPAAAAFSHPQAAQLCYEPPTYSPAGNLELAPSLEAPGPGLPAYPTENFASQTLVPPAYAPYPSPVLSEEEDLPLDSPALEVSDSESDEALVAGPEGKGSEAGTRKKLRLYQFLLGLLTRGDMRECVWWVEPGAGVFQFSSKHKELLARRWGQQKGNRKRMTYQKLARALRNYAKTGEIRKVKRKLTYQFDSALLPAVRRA

Turning to TGACAC, the binding signal in the test with FLI1 is 1.13 fold enrichment (6-mer frequency, TF over GST control); in the test with ELK1, 1.27 fold enrichment (6-mer frequency, TF over GST control); with GABPA, 1.07 fold enrichment (6-mer frequency, TF over GST control); in the test with ERG it was 1.2 fold enrichment (6-mer frequency, TF over GST control); in the test with ELF1 it was 1.17 fold enrichment (6-mer frequency, TF over GST control); with EHF, 1.15 fold enrichment (6-mer frequency, TF over GST control). In addition, the binding signal is 1.13 fold enrichment (6-mer frequency, TF over GST control) in the test with SPI1; 1.11 fold enrichment (6-mer frequency, TF over GST control) in the test with SPIB; 1.22 fold enrichment (6-mer frequency, TF over GST control) with ELK3; 1.11 fold enrichment (6-mer frequency, TF over GST control) with FEV; 1.11 fold enrichment (6-mer frequency, TF over GST control) with ETV5; 1.07 fold enrichment (6-mer frequency, TF over GST control) in the test with SPIC. Besides, the binding signal with ELF4 was 1.1 fold enrichment (6-mer frequency, TF over GST control); with ELK4, 1.18 fold enrichment (6-mer frequency, TF over GST control); in the test with ETV2, 1.15 fold enrichment (6-mer frequency, TF over GST control); with ELF3 it was 1.14 fold enrichment (6-mer frequency, TF over GST control); in the test with ETV1, 1.1 fold enrichment (6-mer frequency, TF over GST control).

With TGGACA, the binding signal was 1.06 fold enrichment (6-mer frequency, TF over GST control) with FLI1; 1.07 fold enrichment (6-mer frequency, TF over GST control) in the test with ELK1; 1.11 fold enrichment (6-mer frequency, TF over GST control) in the test with GABPA; 1.05 fold enrichment (6-mer frequency, TF over GST control) with ERG; 1.15 fold enrichment (6-mer frequency, TF over GST control) with ELF1; 1.05 fold enrichment (6-mer frequency, TF over GST control) in the test with EHF. In addition, the binding signal with SPI1 was 1.03 fold enrichment (6-mer frequency, TF over GST control); with SPIB it was 1.08 fold enrichment (6-mer frequency, TF over GST control); in the test with ELK3, 1.07 fold enrichment (6-mer frequency, TF over GST control); with FEV it was 1.1 fold enrichment (6-mer frequency, TF over GST control); with ETV5, 1.08 fold enrichment (6-mer frequency, TF over GST control); with SPIC, 1.05 fold enrichment (6-mer frequency, TF over GST control). Besides, the binding signal with ELF4 is 1.13 fold enrichment (6-mer frequency, TF over GST control); in the test with ELK4, 1.03 fold enrichment (6-mer frequency, TF over GST control); in the test with ETV2 it was 1.03 fold enrichment (6-mer frequency, TF over GST control); with ELF3, 1.15 fold enrichment (6-mer frequency, TF over GST control); with ETV1, 1.03 fold enrichment (6-mer frequency, TF over GST control).

Values taken from publication PMC7862700, “An all-to-all approach to the identification of sequence-specific readers for epigenetic DNA modifications on cytosine”.
